# GSH bead fluor: compound fluorescence on glutathione beads, profiling panel, artefact control, biophysical, 488/530 nm, flow cytometry | GSH beads flow cytometry, compound fluorescence 488/530 nm; hits give high values | 190,000 compounds, 0.25% hits | fluorescence (KMESF) at 10 µM; in the data active = fluorescence above about 89;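 also: glutathione beads carrying GST-tagged Bcl family fusion proteins plus one bare bead set; values are compound well signal with DMSO vehicle wells as background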
# Avidin fluor: green autofluorescence of compounds with avidin beads – biophysical, 488/530 nm, flow cytometry, artefact control, profiling panel; AID 1775, 2009; compound fluorescence 488/530 nm; hits give high values; fluorescence (KMESF) at 10 µM; 220,000 compounds, 0.38% hits; in the data active = fluorescence above about 47
# RGS8-Gao reg: RGS8-Galphao binding modulators, primary screen, biochemical, multiplexed bead flow cytometry | actives lie on both sides | response (percent of control binding), % at 10 µM | 220,000 compounds, 0.34% hits | AID 1423, 2008; in the data active = response below about 60% or above about 140%; inactive = in between;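 also: Galphao activated as the GDP aluminium fluoride complex binding bead-coupled RGS8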
# Target sequence (P09471 whole entry, looked up): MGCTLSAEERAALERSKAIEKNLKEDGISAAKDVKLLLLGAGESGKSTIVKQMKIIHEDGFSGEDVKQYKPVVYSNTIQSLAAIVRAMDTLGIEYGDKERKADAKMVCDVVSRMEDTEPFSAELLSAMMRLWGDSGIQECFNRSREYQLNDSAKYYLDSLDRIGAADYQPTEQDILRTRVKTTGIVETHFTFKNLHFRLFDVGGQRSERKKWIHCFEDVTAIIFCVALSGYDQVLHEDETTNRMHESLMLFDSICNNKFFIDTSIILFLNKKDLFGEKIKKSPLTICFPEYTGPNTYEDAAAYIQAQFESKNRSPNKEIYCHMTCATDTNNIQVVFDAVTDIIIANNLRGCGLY
# RGS7-Gao: RGS7-Galphao binding modulators, primary screen, biochemical, multiplexed bead flow cytometry. Guanine nucleotide-binding protein G(o) subunit alpha (Homo sapiens), P09471. actives lie on both sides. binding response (% of control), % at 10 µM. 220,000 compounds, 0.35% hits; in the data active = binding response below about 49% or above about 150%; inconclusive = no clear call, values can overlap the other calls; inactive = in between;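 also: fluorescent Galphao held in activated GDP-AlF4 state binding bead-coupled RGS7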
# RGS16-Gao: modulators of RGS16 binding to Galphao, primary screen, biochemical, human proteins, multiplexed bead flow cytometry; bead-based flow cytometry RGS16-Galphao binding, fluorescence; actives lie on both sides; binding response (% of control), % at 10 µM; 220,000 compounds, 0.38% hits;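 also: Galphao activated by GDP with aluminum fluoride before binding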
# Target sequence (O15492 whole entry, looked up): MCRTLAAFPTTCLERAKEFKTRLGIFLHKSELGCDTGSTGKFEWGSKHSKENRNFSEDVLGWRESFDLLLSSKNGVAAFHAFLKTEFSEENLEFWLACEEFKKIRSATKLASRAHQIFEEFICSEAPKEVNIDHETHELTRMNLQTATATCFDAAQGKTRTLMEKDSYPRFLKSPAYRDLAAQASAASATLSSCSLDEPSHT
# Target sequence (P09471 whole entry, looked up): as the sequence (P09471 whole entry, looked up) above
# RGS4-Gao reg: modulators of RGS4 binding to Galphao, primary screen, biochemical, multiplexed bead flow cytometry. actives lie on both sides. binding response (% of control), % at 10 µM. AID 1415, 2008. Guanine nucleotide-binding protein G(o) subunit alpha (Homo sapiens), P09471. 220,000 compounds, 0.33% hits; in the data active = binding response below about 49% or above about 150%; inactive = in between;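 also: fluorescent Galphao activated with aluminum fluoride binding bead-coupled RGS4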
# RGS-Gao: modulators of RGS–Galpha-o binding, primary screen, biochemical, multiplexed beads, flow cytometry, RGS4/7/8/16/19; shares compounds with RGS16-Gao; multiplexed bead flow cytometry; RGS4–Galpha-o binding response, % at 10 µM; 1,600 compounds, 99% hits;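 also: fluorescently labeled Galpha-o bound to GDP with aluminium fluoride binding biotinylated RGS beads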
# Avidin counter: disruption of biotin probe capture by avidin, counter-screen for RGS protein interaction modulators, biochemical, flow cytometry, bead-based; 1,700 tested, under 10 active; shares compounds with RGS16-Gao; inhibition, % at 10 µM; streptavidin beads, fluorescein-biotin binding;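 active = inhibition above 50%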;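 also: median green fluorescence of gated singlet beads compared with DMSO control wells; 0% = DMSO wells and 100% = complete loss of bead fluorescence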
# RGS8-Gao confirm: RGS8-Galphao binding modulators, confirmation, biochemical, multiplexed bead flow cytometry, single concentration. shares compounds with RGS16-Gao. bead-based flow cytometry RGS8-Galphao binding, fluorescence; actives lie on both sides. binding response (% of control), % at 10 µM. 1,700 compounds, 3% hits. AID 1836, 2009; in the data active = binding response below about 72% or above about 130%; inactive = in between;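 also: Galphao activated as GDP AlF4 complex before binding bead RGS8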
# RGS7-Gao confirm: RGS7-Galphao binding modulators, confirmation, biochemical, multiplexed bead flow cytometry, single concentration; AID 1837, 2009; 1,700 compounds, 7.8% hits; bead-based flow cytometry RGS7-Galphao binding; actives lie on both sides; response (percent of control binding), % at 10 µM; shares compounds with RGS16-Gao; in the data active = response below about 75% or above about 130%; inactive = in between;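 also: fluorescent Galphao activated with GDP and aluminum fluoride binding bead-coupled RGS7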
# RGS16-Gao single: modulators of RGS16-Galphao protein binding, confirmation, biochemical, single concentration, multiplexed bead flow cytometry. shares compounds with RGS16-Gao. bead-based flow cytometry; actives lie on both sides. response (% of control binding), % at 10 µM. 1,700 compounds, 4% hits. AID 1838, 2009; in the data active = response below about 74% or above about 130%; inactive = in between;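 also: Galphao activated as the GDP aluminium fluoride complex binding bead-coupled RGS16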
# RGS4-Gao confirm: modulators of RGS4-Galphao protein binding, confirmation, biochemical, single concentration, multiplexed bead flow cytometry; shares compounds with RGS16-Gao; actives lie on both sides; binding response (% of control), % at 10 µM; 1,700 compounds, 4% hits; AID 1840, 2009; in the data active = binding response below about 74% or above about 130%; inactive = in between
# RGS19-Gao single: regulators of RGS19-Galphao binding, confirmation, biochemical, single point, multiplexed bead flow cytometry. response (percent of control binding), % at 10 µM. shares compounds with RGS16-Gao. 1,700 compounds, 5% hits. bead-based flow cytometry RGS19-Galphao binding; actives lie on both sides. AID 1841, 2009; in the data active = response below about 50% or above about 160%; inactive = in between;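 also: 100% = no compound control and 0% = blank background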
# * marks the source's active call; other numbers are inactive results; u = inconclusive; x = no result given; + = active, no number; [ ] = remark or other dose. Hits are enriched below; roughly 1.2% of the tested compounds scored in any of these assays. Unless noted, no rule for the calls is given here.
SMILES,GSH bead fluor,Avidin fluor,RGS8-Gao reg,RGS7-Gao,RGS16-Gao,RGS4-Gao reg,Avidin counter,RGS8-Gao confirm,RGS7-Gao confirm,RGS16-Gao single,RGS4-Gao confirm,RGS19-Gao single,others
COc1ccc(CNC(=O)C2CC(c3ccccc3[N+](=O)[O-])=NO2)cc1 (stereo not drawn),13,32,103,100,99,99,x,x,x,x,x,x,
CN1CCN(CCC(=O)Nc2ccc(Br)cc2)CC1,16,11,100,99,102,100,x,x,x,x,x,x,
CCCc1nc(SC)[nH]c(=O)c1C,x,6,103,u,103,106,x,x,x,x,x,x,
COC(=O)c1sccc1NC(=O)c1c(C)noc1C,10,33,96,97,92,97,x,x,x,x,x,x,
CCN(CC)S(=O)(=O)c1ccc(N2CCOCC2)c(NC(=O)CC23CC4CC(CC(Br)(C4)C2)C3)c1,11,11,99,107,95,103,x,x,x,x,x,x,
NC(=O)C1CCN(CC(=O)Nc2cccnc2Cl)CC1,10,8,99,99,100,101,x,x,x,x,x,x,
CCOC(=O)N1CCC(N2CCCC(CO)(Cc3ccccc3C)C2)CC1 (stereo not drawn),19,9,95,96,88,100,x,x,x,x,x,x,
NC(=O)C1CCN(C2=C(NS(=O)(=O)c3ccccc3)C(=O)c3ccccc3C2=O)CC1,x,1,19*,u,16*,26*,0,108,99,112,107,113,
O=C(O)COc1ccccc1/C=N/NC(=O)Cc1csc(Nc2cccc(C(F)(F)F)c2)n1,12,4,40*,u,32,39*,-1,104,103,105,101,108,
Cc1c(Cl)c(C(F)(F)F)nn1CC(=O)NCc1ccccc1,15,6,102,99,102,98,x,x,x,x,x,x,
CCN(CCNC(=O)CN(C)S(=O)(=O)c1cccc2nsnc12)c1ccccc1,11,23,108,109,109,109,x,x,x,x,x,x,
O=c1c2ccccc2c(/C=N/c2n[nH]c(CCCO)n2)c(O)n1-c1ccccc1Cl,17,14,101,98,101,98,x,x,x,x,x,x,
Cc1nn(C2CCS(=O)(=O)C2)c(Cl)c1/C=C/C(=O)OCC(N)=O (stereo not drawn),x,6,96,u,99,94,x,x,x,x,x,x,
Cc1ccc2c(c1)cc(CN(Cc1ccco1)C(=O)COc1ccccc1)c1nnnn12,53,102*,99,159*[activator],101,126,1,100,98,98,96,101,RGS-Gao=126*
Cn1c(=O)c2c(=O)cc(N)[nH]c2n(C)c1=O,x,7,77,u,100,97,0,100,103,101,102,99,
COc1ccc(N(CC(=O)NCc2ccccc2)C(=O)Cn2nnc(-c3ccccc3F)n2)cc1OC,20,5,97,92,91,88,x,x,x,x,x,x,
O=C1CC(c2ccc(S(=O)(=O)NCCOc3ccccc3)cc2)CN1 (stereo not drawn),33,x,x,x,x,x,2,101,97,100,97,103,
CC(C)(C)c1nnc(NC(=O)CS(=O)(=O)Cc2ccccc2)s1,17,1,57*,51,61,86,-1,103,102,102,101,94,RGS-Gao=86*
CCC(C)C(NC(=O)/C(=C\c1ccccc1)NC(=O)c1ccc(OC)cc1)C(=O)O (stereo not drawn),27,9,102,103,103,102,x,x,x,x,x,x,
O=C(C[n+]1ccc(-c2nnc3n2CCC3)cc1)c1ccc(Cl)c(Cl)c1,7,6,103,x,105,100,2,96,82,92,89,67,
CN(C)CC(C)(C)CNS(=O)(=O)c1ccc(Cl)s1,11,17,99,104,98,97,x,x,x,x,x,x,
Cn1c(COc2ccccc2)nnc1SCC(=O)Nc1ccc2c(c1)OCO2,9,8,77,85,-21*,83,0,97,97,97,98,89,RGS-Gao=83*
COc1ccc(C(=O)N2CCN(Cc3nc(CC4CC4)no3)CC2)cc1,10,3,102,94,98,101,x,x,x,x,x,x,
Clc1ccccc1Cn1nnc2c(NCCN3CCOCC3)ncnc21,26,16,141*[activator],117,234,114,1,103,105,102,103,91,RGS-Gao=114*
Cc1cnc(C(=O)Oc2c(C)ccc(C)c2C)cn1,14,14,101,97,103,102,x,x,x,x,x,x,
O=C(OCCN1C(=O)c2ccccc2C1=O)c1cccs1,16,6,140,126,+,130,x,x,x,x,x,x,RGS-Gao=130*
COc1ccccc1OCCOCCOc1ccc(C)cc1[N+](=O)[O-],8,18,130,122,295*[activator],116,-1,99,100,99,98,113,RGS-Gao=116*
COc1ccc2c(Cl)c(C(=O)N/N=C/c3c(C)[nH]c4ccccc34)sc2c1,14,32,105,156*[activator],128,139,1,121,267*[activator],175*[activator],187*[activator],368*[activator],RGS-Gao=139*
